High-throughput results as filed in PubChem BioAssay.
tim23-1 inh: inhibits growth of tim23-1 mutant yeast | 330,000 compounds, 1.3% hits | S. cerevisiae tim23-1 growth, BacTiter-Glo luminescence, 24 h | inhibition, % at 20 µM;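 active = growth inhibition of the mutant yeast at or above 50%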;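 also: temperature-sensitive mutant grown at 25 °C; plate controls were DMSO-treated mutant yeast for no effect and medium wells lacking yeast for full effect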
PfHsp90 set2: inhibits growth of yeast expressing Plasmodium falciparum Hsp90 | inhibition, % at 9.4 µM | S. cerevisiae expressing PfHsp90, BacTiter-Glo ATP, 48 h; yeast lacking PDR1 and PDR3 efflux regulators | AID 504621 | 310,000 compounds, 0.32% hits;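 active = every replicate shows inhibition above about 80%, whatever the replicate mean, limit read from the data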;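 also: 0% = DMSO neutral controls and 100% = 20 µM radicicol positive controls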
EBI2 antag: antagonists of human EBI2 receptor. P32249. EBI2 beta-arrestin recruitment, luminescence, 7a,25-OHC stimulated. inhibition, % at 5 µM. AID 651636. 360,000 compounds, 0.81% hits; in the data active = inhibition above about 38%;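 also: enzyme fragment complementation signal reports receptor beta-arrestin coupling in cells; 0% = agonist plus DMSO wells and 100% = wells without agonist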
Target sequence (P32249 whole entry, looked up, the tested form may be a part): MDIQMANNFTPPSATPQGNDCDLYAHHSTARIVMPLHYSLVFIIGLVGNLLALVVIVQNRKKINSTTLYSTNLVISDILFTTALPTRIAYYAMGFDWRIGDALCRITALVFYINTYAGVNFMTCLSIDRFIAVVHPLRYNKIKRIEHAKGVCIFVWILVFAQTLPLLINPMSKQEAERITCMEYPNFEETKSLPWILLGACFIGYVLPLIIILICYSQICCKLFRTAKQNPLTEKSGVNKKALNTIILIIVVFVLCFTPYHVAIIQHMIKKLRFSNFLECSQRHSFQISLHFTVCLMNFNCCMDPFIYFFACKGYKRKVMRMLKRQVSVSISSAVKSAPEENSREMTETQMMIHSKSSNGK
TIM10 inh: TIM10 yeast growth inhibition; inhibition, % at 10 µM; 330,000 compounds, 1.4% hits; S. cerevisiae TIM10 strain growth, BacTiter-Glo luminescence, 24 h;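 active = inhibition of 40% or more at the single tested concentration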;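 also: wild-type TIM10 isogenic control strain grown at permissive 25 °C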
SKKanGAS inh: blocks kanamycin growth of S. pyogenes SKKanGAS strain; BacTiter-Glo, 6 h; inhibition, % at 7.5 µM; 300,000 compounds, 1.3% hits;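 active = mean replicate score, as percent of positive control median, at least 50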;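 also: strain carries kanamycin resistance gene driven by streptokinase promoter and grows in 40 µg/ml kanamycin; loss of luminescence reflects streptokinase promoter inhibition or plain growth inhibition; 0% = median of DMSO wells and 100% = positive control at its reference dose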
tim10-1 inh: tim10-1 yeast growth inhibition; AID 463190; S. cerevisiae tim10-1 ts strain growth, BacTiter-Glo, 24 h; inhibition, % at 20 µM; 330,000 compounds, 2.2% hits;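 active = inhibition of at least 40%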;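 also: mutant grown at 25 °C; 0% = DMSO wells with yeast and 100% = wells holding no yeast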
tim10-1 conf: tim10-1 yeast growth inhibition, confirmed | AID 463213 | inhibition, % at 20 µM | S. cerevisiae tim10-1 ts strain growth, BacTiter-Glo, 24 h | 7,400 compounds, 56% hits | shares compounds with tim10-1 inh;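 active = inhibition of yeast growth at or above a set limit in either of two repeat tests at 20 µM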;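 also: tim10-1 mutant grown at permissive 25 °C to find synthetic lethal compounds; 0% = DMSO yeast wells and 100% = medium wells without yeast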
* marks the source's active call; other numbers are inactive results; · = no result shown. This is a sample that favours compounds with a hit; in the whole collection about 4.7% have one here.

SMILES | tim23-1 inh | PfHsp90 set2 | EBI2 antag | TIM10 inh | SKKanGAS inh | tim10-1 inh | tim10-1 conf
CCc1nn(CCCC(=O)N2CCN(c3cccc(C)c3C)CC2)c(=O)c2cc3occc3n12 | 38 | -3 | -1 | 27 | 16 | 54* | 21
O=[N+]([O-])c1c(C(Cl)Cl)nn(-c2ccccc2)c1N1CCOCC1 | 44 | -35 | -3 | 29 | -2 | 44* | 35*
COc1ccc(OC)c(NC(=O)NNC(=O)COc2ccc(F)cc2F)c1 | 2 | -6 | 0 | -9 | -8 | 13 | ·
COc1cc(C(=O)N2CCN(c3cccc(C)c3C)CC2)cc(OC)c1OC | 42 | -49 | -1 | 21 | -7 | 42* | 2
CCOc1cc(/C=C2\C(=O)ON=C2c2ccccc2)cc(Br)c1O | 48 | -8 | -15 | 12 | 9 | 45* | 30*
CN(CC(=O)O/N=C(\N)c1ccccn1)S(=O)(=O)c1ccccc1 | -4 | -24 | -16 | 0 | -11 | 26 | ·
Cn1ncc2c(NNC(=O)c3ccc(Cl)cc3Cl)ncnc21 | 9 | -20 | -8 | 5 | 3 | 24 | ·
C[C@@H]1CC=C[C@H]2[C@H]1C(=O)N(Cc1ccccc1)[C@H]2c1ccoc1 | 5 | · | 0 | -2 | 9 | 50* | 34*
Cc1ccc2c(CC(=O)O)coc2c1C | 24 | 26 | -8 | -13 | -3 | 41* | 17
CCN(CC)c1ccc2c(O)cc(=O)oc2c1 | 19 | -1 | 3 | 8 | 5 | 9 | ·
O=C1C=C(c2ccccc2)C[C@@H](c2ccc(Cl)cc2)C1 | 45 | -10 | 23 | -18 | · | -17 | ·
Cc1ccc(C2C(C#N)=C(N)Oc3n[nH]c(-c4cccs4)c32)s1 (centres undefined) | 43 | -1 | -18 | 37 | -1 | 46* | 31
CC(OC(=O)/C=C/c1ccc2ccccc2n1)C(=O)NCc1ccccc1 (centres undefined) | 32 | 0 | 3 | 36 | -8 | 41* | 22
Cc1cc(=O)oc2cc(Oc3ncccc3[N+](=O)[O-])ccc12 | -5 | -38 | -7 | -13 | -1 | -8 | ·
Cc1ccc(S(=O)(=O)NC(=O)C2(C)CCN2C(=O)C2CC2)cc1 (centres undefined) | · | · | -11 | · | · | · | ·
CCCCc1cc(=O)oc2cc(OCC(=O)NCc3ccccn3)ccc12 | 23 | -19 | -2 | 2 | -2 | 48* | -2
COc1ccc(C(=O)NN2CCOCC2)cc1 | -8 | -23 | -1 | -3 | 5 | -24 | ·
CC(C(=O)Nc1nc2ccccc2s1)n1cc([N+](=O)[O-])cn1 (centres undefined) | 18 | -3 | 3 | 20 | 3 | 15 | ·
O=C(CSc1nnc(-c2ccc(F)cc2)o1)Nc1ccccc1N1CCOCC1 | 28 | 18 | -11 | 37 | -3 | 40* | 26
O=[N+]([O-])c1ccc(N2CCc3ccccc3C2)cc1 | 35 | -19 | -4 | 35 | 7 | 55* | 43*
O=C(c1cc(COc2ccc(F)cc2Cl)on1)N1CCCC(OCc2cccnc2)C1 (centres undefined) | 20 | 19 | 12 | 8 | -10 | 44* | 26
COCCCn1c(SCC(=O)N2CCOCC2)nc2cc(Cl)ccc2c1=O | 7 | 8 | 7 | -8 | · | 17 | ·
Cc1cccc(C)c1-n1c(C)cc(/C=N\NC(=O)CC(=O)NC2CCCCC2)c1C | 22 | 17 | -4 | 22 | -5 | 41* | 27
CCc1nc2c(OCc3cccc(OC)c3)cccn2c1N(C)C(=O)c1ccccc1F | · | · | -1 | · | · | · | ·
COc1cc2c(cc1OC)CN(CCC(=O)c1ccc(Br)cc1)CC2 | 21 | · | -1 | 4 | 4 | 50* | 33*
CCN(CC)C(=O)c1c2c(nc3ccccc13)-c1ccccc1CC2 | 33 | 32 | 0 | 37 | 0 | 42* | 17
CC(C)NC(=O)NC(=O)CN1c2cccc3cccc(c23)S1(=O)=O | 10 | 31 | 7 | 12 | 8 | 15 | ·
O/N=C/c1cc(Br)ccc1OCc1cccc(F)c1 | 3 | -27 | 5 | 13 | 4 | 18 | ·
